Measurements as given in the supplement of paper PMC10849652.
Of roughly 7,900 targets only a part is listed; those with a hit were picked by preference. About 0.6% of all pairs of compound and target were hits. Unmarked numbers belong to inactive results.

Columns and labels:
Assay in all cases: log2 fold change, soluble protein after heating vs DMSO (PISA); higher = thermal stabilisation; K562 cells, 10 uM, 30 min; active = over 0.2 and 3.5 SD of the protein, either way, in both replicates (recomputed)
[1] = compound: NC(=O)Nc1cc(-c2cccc(F)c2)sc1C(=O)N[C@H]1CCCNC1
Outline: (§1)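 K562 cells at 2×10^6 cells/mL were given 10 μM compound for 30 min. Aliquots then went through 3 min of heating across 48°C-58°C, were pooled, and were extracted in PBS with 0.5% NP-40 at 4°C, and the supernatant after 21,000xg for 90 min was quantified by TMTpro 16plex LC-MS/MS with channel sums equalised. Thermal stability relative to control samples, from duplicates, is given as log2 fold change.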

[2] = compound: NC(=O)c1cnc(N[C@@H]2CCCC[C@@H]2N)nc1Nc1cccc(-n2nccn2)c1
Outline: as §1

[3] = compound: NC1(c2ccc(-c3nc4ccn5c(=O)[nH]nc5c4cc3-c3ccccc3)cc2)CCC1
Outline: as §1

[4] = compound: NCC(=O)Nc1ccc(-n2nc(C(F)(F)F)cc2-c2ccc3c(ccc4ccccc43)c2)cc1
Outline: as §1

[5] = compound: Nc1ccccc1NC(=O)c1ccc(CNC(=O)OCc2cccnc2)cc1 [entinostat]
Outline: as §1

[6] = compound: O=C(CCCCCCC(=O)Nc1ccccc1)NO [vorinostat]
Outline: as §1

[7] = compound: O=C(CCCCCCNC(=O)c1cnc(N(c2ccccc2)c2ccccc2Cl)nc1)NO [citarinostat]
Outline: as §1

[8] = compound: O=C(O)c1ccc2c(c1)nc(Nc1cccc(Cl)c1)c1ccncc12 [silmitasertib]
Outline: as §1

[9] = compound: O=C1NC(=O)C(c2cnc3ccccn23)=C1c1cn2c3c(cc(F)cc13)CN(C(=O)N1CCCCC1)CC2
Outline: as §1

[10] = compound: c1cc(OCCN2CCCCC2)cc(-c2n[nH]c3ccc(-c4nnc[nH]4)cc23)c1
Outline: as §1

UniProt P51532, sequence (P51532 whole entry, looked up): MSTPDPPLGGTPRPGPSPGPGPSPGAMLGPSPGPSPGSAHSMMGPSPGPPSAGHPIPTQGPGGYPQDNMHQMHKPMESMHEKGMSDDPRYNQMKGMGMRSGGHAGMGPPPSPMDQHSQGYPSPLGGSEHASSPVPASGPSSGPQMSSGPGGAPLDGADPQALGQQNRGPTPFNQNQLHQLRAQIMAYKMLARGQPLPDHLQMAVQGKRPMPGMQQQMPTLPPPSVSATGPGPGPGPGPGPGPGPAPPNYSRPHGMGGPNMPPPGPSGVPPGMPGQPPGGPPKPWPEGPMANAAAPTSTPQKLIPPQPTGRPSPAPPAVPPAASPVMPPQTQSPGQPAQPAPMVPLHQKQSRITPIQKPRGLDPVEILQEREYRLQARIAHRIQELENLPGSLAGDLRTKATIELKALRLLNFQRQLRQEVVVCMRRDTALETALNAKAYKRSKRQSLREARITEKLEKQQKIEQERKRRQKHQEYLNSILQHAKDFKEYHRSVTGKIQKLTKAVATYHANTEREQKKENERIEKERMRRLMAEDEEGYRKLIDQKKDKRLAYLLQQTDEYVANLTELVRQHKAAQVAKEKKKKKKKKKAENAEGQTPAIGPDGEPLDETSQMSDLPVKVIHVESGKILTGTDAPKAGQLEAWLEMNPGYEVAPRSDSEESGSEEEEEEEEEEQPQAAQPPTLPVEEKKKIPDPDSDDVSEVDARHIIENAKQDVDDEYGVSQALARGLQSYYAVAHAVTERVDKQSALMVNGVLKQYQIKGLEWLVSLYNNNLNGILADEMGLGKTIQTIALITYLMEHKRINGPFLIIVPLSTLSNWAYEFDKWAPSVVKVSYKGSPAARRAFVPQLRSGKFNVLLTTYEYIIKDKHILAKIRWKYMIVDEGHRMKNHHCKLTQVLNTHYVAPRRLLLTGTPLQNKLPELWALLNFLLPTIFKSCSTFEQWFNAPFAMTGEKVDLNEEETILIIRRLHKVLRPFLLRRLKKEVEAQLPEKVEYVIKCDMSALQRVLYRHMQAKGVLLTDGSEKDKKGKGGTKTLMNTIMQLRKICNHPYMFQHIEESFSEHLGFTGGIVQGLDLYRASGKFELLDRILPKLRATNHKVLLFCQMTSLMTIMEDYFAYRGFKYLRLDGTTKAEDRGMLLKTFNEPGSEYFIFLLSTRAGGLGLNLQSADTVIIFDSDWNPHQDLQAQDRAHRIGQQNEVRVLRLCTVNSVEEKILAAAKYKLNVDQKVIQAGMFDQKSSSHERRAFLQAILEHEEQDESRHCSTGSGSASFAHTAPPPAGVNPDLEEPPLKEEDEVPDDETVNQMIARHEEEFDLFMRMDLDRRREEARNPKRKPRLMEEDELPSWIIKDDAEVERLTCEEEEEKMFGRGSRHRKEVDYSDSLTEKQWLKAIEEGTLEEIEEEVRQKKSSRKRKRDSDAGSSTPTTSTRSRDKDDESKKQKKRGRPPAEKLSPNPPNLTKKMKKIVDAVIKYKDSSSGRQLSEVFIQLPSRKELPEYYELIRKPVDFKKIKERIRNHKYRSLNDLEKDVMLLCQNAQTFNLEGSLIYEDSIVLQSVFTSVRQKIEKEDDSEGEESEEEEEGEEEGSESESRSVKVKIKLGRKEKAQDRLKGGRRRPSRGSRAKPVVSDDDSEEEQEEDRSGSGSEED
UniProt Q9BW92, sequence (Q9BW92 whole entry, looked up): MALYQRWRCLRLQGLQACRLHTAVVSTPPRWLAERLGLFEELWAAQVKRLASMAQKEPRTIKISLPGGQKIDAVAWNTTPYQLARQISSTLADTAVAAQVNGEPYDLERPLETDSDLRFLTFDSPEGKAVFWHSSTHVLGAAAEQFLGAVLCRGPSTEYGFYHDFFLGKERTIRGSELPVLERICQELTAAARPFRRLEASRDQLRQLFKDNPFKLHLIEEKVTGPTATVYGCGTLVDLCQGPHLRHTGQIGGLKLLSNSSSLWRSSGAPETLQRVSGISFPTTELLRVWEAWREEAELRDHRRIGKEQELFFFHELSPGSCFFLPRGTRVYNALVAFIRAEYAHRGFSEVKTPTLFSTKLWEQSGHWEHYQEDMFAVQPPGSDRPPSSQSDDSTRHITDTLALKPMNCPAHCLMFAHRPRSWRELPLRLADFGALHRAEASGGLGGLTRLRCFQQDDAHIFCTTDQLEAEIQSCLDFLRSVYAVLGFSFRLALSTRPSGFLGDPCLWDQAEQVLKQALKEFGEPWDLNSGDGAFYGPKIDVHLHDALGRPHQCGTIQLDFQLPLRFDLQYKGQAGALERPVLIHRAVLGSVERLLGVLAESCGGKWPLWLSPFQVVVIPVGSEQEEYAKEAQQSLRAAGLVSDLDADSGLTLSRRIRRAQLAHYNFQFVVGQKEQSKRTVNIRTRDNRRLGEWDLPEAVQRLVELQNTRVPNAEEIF
UniProt P12931, sequence (P12931 whole entry, looked up): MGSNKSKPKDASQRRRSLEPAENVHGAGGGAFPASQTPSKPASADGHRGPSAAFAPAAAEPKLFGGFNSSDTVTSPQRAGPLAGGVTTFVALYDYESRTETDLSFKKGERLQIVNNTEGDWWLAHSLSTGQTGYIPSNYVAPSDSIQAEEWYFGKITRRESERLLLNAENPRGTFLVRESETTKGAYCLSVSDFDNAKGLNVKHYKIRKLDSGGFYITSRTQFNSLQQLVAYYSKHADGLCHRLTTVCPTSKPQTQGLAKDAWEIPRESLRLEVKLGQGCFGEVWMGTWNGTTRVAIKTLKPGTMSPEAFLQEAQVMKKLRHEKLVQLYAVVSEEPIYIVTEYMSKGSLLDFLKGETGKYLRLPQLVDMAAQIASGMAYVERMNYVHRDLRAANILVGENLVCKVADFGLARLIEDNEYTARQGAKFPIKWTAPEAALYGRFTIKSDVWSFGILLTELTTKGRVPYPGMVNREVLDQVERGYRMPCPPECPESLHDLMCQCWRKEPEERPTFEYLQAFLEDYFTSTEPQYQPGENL
UniProt Q96CW6, sequence (Q96CW6 whole entry, looked up): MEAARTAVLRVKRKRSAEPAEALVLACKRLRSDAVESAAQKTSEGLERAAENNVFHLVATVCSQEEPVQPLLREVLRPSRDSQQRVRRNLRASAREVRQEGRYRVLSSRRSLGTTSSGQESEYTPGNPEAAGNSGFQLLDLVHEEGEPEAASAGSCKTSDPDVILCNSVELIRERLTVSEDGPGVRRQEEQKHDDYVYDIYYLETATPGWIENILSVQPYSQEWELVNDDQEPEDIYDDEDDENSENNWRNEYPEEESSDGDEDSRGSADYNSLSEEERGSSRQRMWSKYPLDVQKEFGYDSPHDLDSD
UniProt Q969G3, sequence (Q969G3 whole entry, looked up): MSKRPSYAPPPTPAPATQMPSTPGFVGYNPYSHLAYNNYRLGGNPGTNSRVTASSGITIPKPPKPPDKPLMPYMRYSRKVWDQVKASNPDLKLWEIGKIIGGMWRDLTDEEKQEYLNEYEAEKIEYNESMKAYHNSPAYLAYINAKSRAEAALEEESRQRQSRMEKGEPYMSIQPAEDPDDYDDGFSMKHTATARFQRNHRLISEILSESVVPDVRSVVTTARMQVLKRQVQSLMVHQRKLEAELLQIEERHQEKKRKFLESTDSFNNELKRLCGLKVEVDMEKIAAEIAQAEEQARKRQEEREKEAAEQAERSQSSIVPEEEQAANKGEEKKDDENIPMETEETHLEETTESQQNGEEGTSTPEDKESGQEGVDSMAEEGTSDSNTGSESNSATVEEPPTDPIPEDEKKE
UniProt Q9P289, sequence (Q9P289 whole entry, looked up): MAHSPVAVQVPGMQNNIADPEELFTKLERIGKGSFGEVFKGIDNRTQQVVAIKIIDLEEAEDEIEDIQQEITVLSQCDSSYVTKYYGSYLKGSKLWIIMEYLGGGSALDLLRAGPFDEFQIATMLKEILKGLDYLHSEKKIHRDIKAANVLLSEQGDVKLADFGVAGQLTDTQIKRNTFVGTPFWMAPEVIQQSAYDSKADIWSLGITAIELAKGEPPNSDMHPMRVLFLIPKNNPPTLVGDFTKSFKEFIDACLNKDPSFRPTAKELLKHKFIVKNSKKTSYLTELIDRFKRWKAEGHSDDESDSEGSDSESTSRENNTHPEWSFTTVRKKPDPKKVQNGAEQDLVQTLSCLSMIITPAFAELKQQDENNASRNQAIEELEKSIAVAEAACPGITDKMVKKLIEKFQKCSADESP
UniProt Q9NZD8, sequence (Q9NZD8 whole entry, looked up): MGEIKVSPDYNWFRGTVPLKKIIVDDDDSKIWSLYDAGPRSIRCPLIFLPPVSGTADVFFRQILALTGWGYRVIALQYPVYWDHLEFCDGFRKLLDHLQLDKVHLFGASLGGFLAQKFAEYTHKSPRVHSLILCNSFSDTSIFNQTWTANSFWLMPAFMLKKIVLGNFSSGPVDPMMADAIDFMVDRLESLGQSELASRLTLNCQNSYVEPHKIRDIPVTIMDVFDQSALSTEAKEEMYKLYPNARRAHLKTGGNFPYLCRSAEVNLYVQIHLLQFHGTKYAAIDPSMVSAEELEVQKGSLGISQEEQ
UniProt Q658P3, sequence (Q658P3 whole entry, looked up): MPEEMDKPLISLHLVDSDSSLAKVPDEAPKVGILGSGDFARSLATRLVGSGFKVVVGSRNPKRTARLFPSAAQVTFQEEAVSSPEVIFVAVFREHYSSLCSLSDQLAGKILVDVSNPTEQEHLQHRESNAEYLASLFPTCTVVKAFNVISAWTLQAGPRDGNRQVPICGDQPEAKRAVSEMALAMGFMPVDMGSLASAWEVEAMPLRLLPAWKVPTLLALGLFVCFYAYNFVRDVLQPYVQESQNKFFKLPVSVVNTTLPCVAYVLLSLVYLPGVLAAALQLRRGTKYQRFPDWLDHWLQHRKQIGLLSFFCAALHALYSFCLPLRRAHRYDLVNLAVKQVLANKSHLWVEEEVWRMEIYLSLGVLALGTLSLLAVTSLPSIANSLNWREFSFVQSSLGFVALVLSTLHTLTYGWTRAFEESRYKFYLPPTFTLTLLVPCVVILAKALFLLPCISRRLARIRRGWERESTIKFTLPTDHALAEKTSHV
UniProt Q9Y5J6, sequence (Q9Y5J6 whole entry, looked up): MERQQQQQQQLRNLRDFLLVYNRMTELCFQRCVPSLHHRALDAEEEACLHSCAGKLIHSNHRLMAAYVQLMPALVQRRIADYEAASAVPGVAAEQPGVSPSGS

| Target | log2 fold change [1] | log2 fold change [2] | log2 fold change [3] | log2 fold change [4] | log2 fold change [5] | log2 fold change [6] | log2 fold change [7] | log2 fold change [8] | log2 fold change [9] | log2 fold change [10] |
| --- | --- | --- | --- | --- | --- | --- | --- | --- | --- | --- |
| SRXN1 (UniProt Q9BYN0) | -0.013 | -0.364 | -0.024 | -0.021 | -0.053 | -0.24 | -0.039 | -0.059 | -0.111 | 0.09 |
| SLC7A6OS (UniProt Q96CW6) | -0.023 | -0.085 | -0.079 | 0.042 | -0.043 | 0.056 | 0.098 | 0.06 | -0.036 | -0.037 |
| SMAP2 (UniProt Q8WU79) | -0.013 | 0.024 | -0.043 | -0.069 | -0.01 | 0.002 | 0.056 | 0.06 | -0.122 | -0.028 |
| SMARCE1 (UniProt Q969G3) | 0.05 | 0.096 | 0.218 | 0.707 | 0.076 | 0.088 | 0 | 0.211 | -0.008 | -0.016 |
| STIM1 (UniProt Q13586) | -0.032 | -0.074 | -0.075 | -0.117 | 0.011 | 0.022 | -0.013 | 0.007 | -0.054 | -0.04 |
| SLC9A6 isoform 2 (UniProt Q92581) | -0.021 | 0.016 | -0.091 | -0.02 | -0.017 | -0.078 | 0.025 | 0.027 | -0.021 | -0.073 |
| TAMM41 isoform 3 (UniProt Q96BW9) | 0.001 | -0.052 | -0.148 | -0.059 | 0.022 | 0.023 | 0.013 | -0.004 | -0.125 | -0.043 |
| SLC30A7 (UniProt Q8NEW0) | -0.035 | 0.013 | -0.276 | -0.178 | 0.024 | -0.024 | -0.028 | 0.039 | 0.025 | -0.032 |
| SLC27A2 (UniProt O14975) | -0.068 | -0.091 | 0.007 | -0.047 | -0.023 | -0.053 | 0.059 | 0.083 | 0.247 | -0.035 |
| STEAP3 isoform 2 (UniProt Q658P3) | -0.13 | 0.076 | -0.042 | -0.006 | 0.008 | 0.086 | 0.013 | 0 | -0.028 | -0.082 |
| SPINDOC (UniProt Q9BUA3) | 0.09 | 0.003 | 0.014 | -0.061 | -0.188 | -0.014 | -0.106 | -0.061 | -0.102 | 0.053 |
| SMCHD1 (UniProt A6NHR9) | -0.085 | -0.352 | 0.159 | -0.423 | 0.08 | 0.19 | 0.085 | 0.095 | 0.206 | -0.176 |
| SRI (UniProt P30626) | -0.014 | 0.081 | -0.04 | 0 | 0.058 | -0.044 | 0.027 | -0.004 | -0.045 | -0.038 |
| SPAST (UniProt Q9UBP0) | 0.027 | -0.003 | -0.12 | -0.109 | 0.075 | 0.033 | 0.058 | 0.028 | -0.035 | -0.029 |
| TIMM10B (UniProt Q9Y5J6) | 0.021 | 0.257 | -0.111 | -0.007 | 0.016 | -0.202 | 0.074 | 0.034 | -0.04 | 0.022 |
| SRSF11 (UniProt Q05519) | -0.183 | -0.032 | -0.063 | -0.074 | 0.018 | 0.06 | 0.046 | -0.099 | 0.037 | -0.038 |
| STK26 (UniProt Q9P289) | 0.07 | -0.005 | -0.111 | -0.057 | -0.063 | 0.034 | 0.092 | 0.069 | -0.017 | -0.007 |
| TK1 (UniProt P04183) | 0.021 | 0.018 | 0.02 | 0.031 | -0.068 | -0.007 | 0.016 | 0.013 | -0.025 | -0.027 |
| THYN1 (UniProt Q9P016) | 0 | -0.011 | -0.048 | -0.103 | -0.004 | 0.011 | 0.008 | -0.011 | -0.022 | -0.034 |
| TARS2 (UniProt Q9BW92) | 0.008 | -0.018 | -0.27 (active) | -0.031 | 0.011 | -0.051 | 0.038 | -0.005 | -0.057 | -0.008 |
| SMARCAD1 isoform 2 (UniProt Q9H4L7) | -0.109 | -0.043 | -0.187 | -0.072 | 0.057 | 0.045 | 0.037 | 0.03 | -0.187 | 0.088 |
| TBC1D24 (UniProt Q9ULP9) | 0.047 | -0.038 | -0.091 | -0.002 | 0.029 | 0.291 | 0.016 | -0.135 | -0.082 | -0.096 |
| SRC isoform 2 (UniProt P12931) | -0.578 (active) | 0.006 | 0.049 | -0.088 | 0.12 | 0.079 | -0.104 | 0.122 | 0.093 | 0.199 |
| SSRP1 (UniProt Q08945) | -0.017 | -0.012 | -0.078 | 0.003 | 0.007 | 0.059 | 0.155 | 0.007 | -0.171 | -0.013 |
| SPG21 (UniProt Q9NZD8) | 0.072 | 0.305 (active) | -0.054 | 0.123 | 0.004 | 0.013 | -0.001 | -0.013 | -0.104 | 0.007 |
| TFR2 (UniProt Q9UP52) | -0.039 | -0.004 | -0.601 (active) | 0.007 | 0.007 | 0.002 | 0.033 | -0.001 | -0.035 | -0.067 |
| SMARCA4 (UniProt P51532) | -0.144 | -0.056 | 0.048 | -0.201 | 0.012 | 0.038 | 0.102 | -0.017 | -0.067 | -0.115 |
